Hits are enriched below; roughly 8.1% of the tested compounds scored in any of these assays.
VP16 counter: Gal4-VP16 reporter inhibition counter-screen | AID 2546 | Drosophila S2 Gal4-VP16 UAS-luciferase, luminescence, 20 h | Potency, µM (top dose mostly 53.6 µM), without a hit: at the highest dose activity, negative = inhibition, usual class: inhibitors | 3.5% of 310,000 active;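 note: Gal4-VP16 expression switched on by copper sulfate through the metallothionein promoter; % is set by controls: 0 for no effect and ±100 for the full control effect; nearly all actives have a fitted effect of over 50% in size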
PINK1 expr mod: changes PINK1 expression. 0.2% of 410,000 active. AID 624263. PINK1 immunofluorescence, high-content cytometry, 24 h. Potency, µM (series often up to 76.6 µM), for the others: at the top dose activation (PINK1 increase), most hits filed as activators; active = well fitted activation curve with a large enough effect; inconclusive = small, poorly fitted or top-dose-only effect; cell line not stated here; note: % of control where 0% means no effect; nearly all actives have a fitted effect of over 65% in size
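Decision-based qHTS: stable cells, 24 h exposure to five compound concentrations, CCCP as control. Fixed cells stained for PINK1 plus nuclear, mitochondrial and cell markers, cytometer read.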
Epigenetic derep: derepresses silenced GFP reporter in murine cells. Potency, µM (doses to about 53.9 µM), for the others: top-dose GFP activation, actives largely listed as activators. 0.2% of 280,000 active. AID 1865. murine LDR cells, GFP reporter derepression, 30 h; note: % of control where 0% means no effect; nearly all actives have a fitted effect of over 60% in size
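Readout is the number of GFP-expressing murine LDR cells, counted by cytometry following washing. Cells were treated with compound for 30 h at 37 C; the stably integrated CMV-GFP locus is normally silent.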
ClpP mod: qHTS Assay for Activators of ClpP; ATP-dependent Clp protease proteolytic subunit (Bacillus subtilis (strain 168)), P80244; purified B. subtilis ClpP, FRET peptide cleavage, 20 min; Potency, µM (top dose mostly 57.5 µM), inactives show at the top dose activity change, negative = active; 1.9% of 340,000 active; active = well fitted falling curve with a large enough effect; inconclusive = small, poorly fitted or top-dose-only effect; inactive = no such curve, though single readings can be large or run the other way; note: the source files actives as falling curves though it sought activators and does not explain the sign; nearly all actives have a fitted effect of over 65% in size
Target sequence (P80244 whole entry, looked up): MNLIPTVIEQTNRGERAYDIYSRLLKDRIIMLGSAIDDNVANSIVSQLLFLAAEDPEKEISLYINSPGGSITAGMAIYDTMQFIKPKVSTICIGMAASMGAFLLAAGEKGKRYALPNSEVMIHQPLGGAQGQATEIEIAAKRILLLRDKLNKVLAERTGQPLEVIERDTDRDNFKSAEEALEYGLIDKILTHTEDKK
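Purified B. subtilis ClpP, 10 microg/mL final in Tris/HCl pH8 with KCl, BSA, glycerol and Tween-20, cleaved an Abz/nitrotyrosine-quenched decapeptide. Fluorescence (ex 320, em 430) was read at 0 and 20 min at room temperature. Delta was normalized to 5.8 microM ADEP and DMSO/no-enzyme controls.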
Sfp PPTase inh: blocks B. subtilis Sfp PPTase activity. Biochemical Sfp PPTase activity, qHTS. Potency, µM, without a hit: largest response in the series, negative = inhibition, usual class: inhibitors. 3.5% of 310,000 active. AID 1490;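 note: the enzyme is Sfp with the accession as filed and its product quenches rhodamine fluorescence; 0% = enzyme reaction without inhibitor and -100% = no enzyme wells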
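Buffer: 50 mM Hepes-Na pH 7.6, 10 mM MgCl2, 0.01% Nonidet P-40, 0.01% BSA. Enzyme 15 nM, pre-exposed to compound 15 min; substrates then added and fluorescence change tracked over 30 min.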
RORg inh: inhibitors of mouse ROR gamma transcriptional activity. 5.4% of 310,000 active. P51450. Drosophila S2 Gal4-RORgamma UAS-luciferase reporter, 20 h. Potency, µM (top dose mostly 53.6 µM), for the others: top-dose activity change, negative = inhibition, most hits filed as inhibitors; note: % is set by controls: 0 for no effect and ±100 for the full control effect; nearly all actives have a fitted effect of over 60% in size
Target sequence (P51450 whole entry, looked up, the tested form may be a part): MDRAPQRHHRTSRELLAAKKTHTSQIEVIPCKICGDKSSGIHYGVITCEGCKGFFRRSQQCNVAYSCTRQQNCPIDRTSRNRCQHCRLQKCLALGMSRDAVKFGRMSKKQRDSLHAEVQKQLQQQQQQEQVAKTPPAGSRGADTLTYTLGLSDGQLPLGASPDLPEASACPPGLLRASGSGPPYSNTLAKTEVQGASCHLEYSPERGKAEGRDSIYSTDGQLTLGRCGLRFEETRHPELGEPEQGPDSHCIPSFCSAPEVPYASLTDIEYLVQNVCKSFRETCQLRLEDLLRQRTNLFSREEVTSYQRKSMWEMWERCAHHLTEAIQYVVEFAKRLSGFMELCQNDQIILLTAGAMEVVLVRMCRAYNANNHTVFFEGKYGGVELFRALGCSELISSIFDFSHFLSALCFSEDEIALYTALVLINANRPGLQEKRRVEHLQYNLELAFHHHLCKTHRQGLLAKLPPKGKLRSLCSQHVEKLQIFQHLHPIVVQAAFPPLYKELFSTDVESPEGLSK
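A Gal4/UAS one-hybrid system in insect cells: metallothionein-promoter Gal4–ROR gamma fusion plus Photinus luciferase reporter. Copper sulfate 700 uM final, 20 hr ambient incubation, luminescent detection after 10 min with reagent.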
* = called active by the depositor; ? = inconclusive; / = no result shown; ! = not confirmed by another sample; [ ] = remark or other dose. Unless noted, calls come from the whole dose curve; as a rule, active = well fitted curve in the direction sought with a large enough effect; inconclusive = small, poorly fitted or top-dose-only effect, or another doubt; inactive = no such curve, though single readings can be large; an effect the other way counts as inactive or inconclusive. Potency is the fitted concentration of half-maximal effect.

SMILES	VP16 counter	PINK1 expr mod	Epigenetic derep	ClpP mod	Sfp PPTase inh	RORg inh
COc1ccc(/C=C2\SC(=S)N(CCCC(=O)NNC(=O)c3ccccc3O)C2=O)cc1	1.58µM*	3.4%	-0.6%	/	-20.6%	0.708µM*
CCCCNC(=O)c1sc2ncnc(NCC3CCCO3)c2c1C (stereo not drawn)	/	-0.3%	/	/	/	/
COc1ccc(NC(=O)NNC(=O)c2ccc(Cl)cc2Cl)cc1OC	-1.9%	0.1%	-0.4%	/	-0.3%	36.4%
O=c1c2c3nc4ccccc4nc3n(CC3CCCO3)c2ncn1CCc1ccccc1 (stereo not drawn)	-3.3%	4.4%	-1.0%	4.47µM*	4.9%	15.3%
CC1CN(C(c2ccco2)c2sc3ncnn3c2O)CC(C)O1 (stereo not drawn)	11.2%	0.2%	1.9%	1.8%	39.8µM*	-19.6%
CCOc1cc2[nH]c(=S)n(CCc3ccc(OC)c(OC)c3)c(=O)c2cc1OCC	0.7%	/	0.0%	-1.4%	-3.5%	14.3%
CCC(=O)Nc1ccc(NC(=S)NC(=O)Cc2ccccc2)cc1	-8.4%	-1.8%	1.0%	0.6%	-3.4%	-1.7%
Cc1cccc(NC(=S)N/N=C2/CCCCc3ccccc32)c1	6.31µM*	0.3%	0.0%	-2.7%	0.9%	2.82µM*
COc1ccccc1CCNC(=O)c1cc2c(=O)n3cccc(C)c3nc2n1C	/	1.6%	0.0%	-3.4%	/	/
O=C(/C=C/c1ccc(S(=O)(=O)N2CCOCC2)cc1)NC(=S)Nc1ccc(N2CCOCC2)cc1	-15.6%	3.5%	-1.5%	-2.0%	3.8%	5.62µM*
O=c1cc(-c2ccccc2)oc2c1ccc1ccccc12	-18.9%	/	0.3%	/	44.7µM*	0.2%
COc1ccc(-n2cnnc2SCC(=O)Nc2cc(S(=O)(=O)N3CCCCC3)ccc2C)cc1	1.9%	2.7%	-0.9%	-5.0%	6.0%	?
COC(=O)c1ccccc1NC(=O)CN1C(=O)COc2ccc(Cl)cc21	/	-1.0%	1.8%	-2.8%	/	/
O=C(COc1ccccc1F)Nc1ccc(OCc2cc(=O)n3ccccc3n2)cc1	/	16.8%	1.4%	-8.2%	/	/
CCCCc1c(C)c(C#N)c2[nH]c3ccccc3n2c1=O	?	39.8µM*	-1.0%	?	4.5%	?
CCCCNC(=O)Cn1c(=O)cc(C)c2c(C)nn(-c3ccc(CC)cc3)c21	/	1.7%	1.5%	-11.1%	/	/
Cc1onc(-c2c(F)cccc2Cl)c1C(=O)NC1CC1	-3.1%	0.4%	/	0.8%	22.6%	16.0%
COc1ccc2c(c1)C/C(=C\c1ccc(N(C)C)cc1)C2=O	/	1.8%	/	-0.4%	/	/
CC(C)CNS(=O)(=O)c1ccc(NC(=O)Cn2nc(-c3ccc(F)cc3)ccc2=O)cc1	0.9%	?	?	28.2µM*	?	14.3%
COc1ccc(CNC(=O)CN2N=C(c3ccccc3)CCC2=O)c(OC)c1	/	1.3%	0.0%	0.2%	/	/
COc1cc(=O)n2c(c1C(=O)N(C)Cc1nonc1C)CCN(Cc1ccccc1F)CC2	/	-0.1%	/	/	/	/
COc1ccc(-c2cc3ccc(O)c(CN4CCC(C)CC4)c3oc2=O)cc1OC	/	1.1%	-1.6%	-25.1%	/	/
COc1cc(CN2CCCCCC2)c([N+](=O)[O-])cc1OC	-3.3%	-1.9%	/	-4.4%	63.1µM*	16.4%
CCC1=NN2C(=N)/C(=C/c3c(C)nn(-c4ccccc4)c3Cl)C(=O)N=C2S1	?	-1.1%	5.2%	3.0%	-2.2%	?
COc1ccc(C2Nc3ccccc3C(=O)N2Cc2ccccc2)cc1COc1ccc([N+](=O)[O-])cc1 (stereo not drawn)	/	1.2%	/	-3.8%	/	/
SMILES	VP16 counter	PINK1 expr mod	Epigenetic derep	ClpP mod	Sfp PPTase inh	RORg inh
O=C(Nc1ncc(Cc2cccc(Cl)c2)s1)c1ccc([N+](=O)[O-])cc1	2.82µM*	9.8%	1.0%	4.4%	17.9%	5.01µM*
C/C(=C\C(=O)c1ccc(Br)cc1)NNC(=O)c1ccc(O)cc1	4.47µM*	3.0%	/	-2.2%	12.1%	5.01µM*
Cc1ccc(N2C(=O)c3ccccc3NC2C(C)Cc2ccc3c(c2)OCO3)cc1 (stereo not drawn)	-2.8%	/	-1.2%	31.6µM*	-0.8%	?
O=C1c2ccccc2C(=O)c2[nH]cnc21	?	-1.5%	-0.3%	1.5%	18.1%	11.2µM*
NC(=S)NC(=O)/C=C/c1ccccc1	?	-0.8%	-1.6%	/	2.9%	7.94µM*
CCN(Cc1ccncc1)C(=S)NCc1ccccc1	1.0%	-0.5%	0.9%	/	-6.5%	5.7%
O=C(CCCN1C(=O)/C(=C/c2ccco2)SC1=S)Nc1cccc(C(=O)O)c1	-24.8%	1.4%	1.0%	/	25.1µM*	-10.6%
COc1cc(C(C[N+](=O)[O-])c2c(C)cc3ccccn23)ccc1O (stereo not drawn)	?	8.1%	/	/	?	15.8µM*
CCOc1ccc(C2c3[nH]c4ccccc4c3CCN2C(=O)Cc2cccc(OCC)c2OCC)cc1 (stereo not drawn)	/	1.4%	-1.6%	-6.4%	/	/
COc1ccc(/C=N/Nc2nc3ccccc3o2)cc1O	?	-3.7%	0.7%	-5.2%	?	11.2µM*
CCOc1ccc(CCNC(=O)CCCc2nnc3n(CCCOC)c(=O)c4sccc4n23)cc1	/	1.4%	2.7%	-1.6%	/	/
O=C(CN1CCC(n2nnc3cc(F)ccc32)CC1)Nc1ccc2c(c1)CCC2	-0.3%[0.365 µM]	-0.2%	-3.6%	14.1µM*	5.1%	?
O=C(O)c1cccc2cccc(-c3c4ccc(=O)c(O)c-4oc4c(O)c(O)ccc34)c12	/	-0.3%	/	-29.3%	/	/
CCOC(=O)CCCCC1=CC2=CC(=O)C(C)(O)C(=O)C2=CO1 (stereo not drawn)	2.4%[10 µM]	/	2.2%[10.1 µM]	/	2.3%	-14.2%[10 µM]
Cn1cc(/C=C/c2ccc3ccccc3n2)c2ccccc21	/	/	/	-6.9%	/	/
O=C(Nc1ccc(Br)c2ccccc12)c1ccc2ccccc2c1O	?	25.1µM*	4.8%	?	-3.1%	?
Cc1ccc(C)c(CSc2nc3ncccc3[nH]2)c1	/	1.6%	0.0%	-6.7%	/	/
